In PubChem BioAssay:
Active and inactive are the calls of the source.

Legend:
[1] = test system: PRMT1 (protein arginine N-methyltransferase 1); assay: PRMT1 binders on small-molecule microarrays, primary screen, biochemical, small-molecule microarray, 635 nm fluorescence (AID 1088); settings: small-molecule microarray binding, higher = more signal;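 further: binding of Prmt1 protein to compounds spotted on small-molecule microarray slides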
[2] = yeast growth modulation, basal conditions, primary screen, YJM789 clinical isolate, OD600, 24 h (AID 1089);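 further: growth of clinical yeast isolate S. cerevisiae YJM 789 seeded 1000 cells per well; test concentration not given here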; settings: S. cerevisiae YJM789 growth, higher = more signal, called active from +8 up or from −8 down
[3] = fission yeast growth modulation, primary screen, strain 972, OD600, 24 h, no modulator (AID 1090);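 further: basal condition with compound alone and no growth modifier present; test concentration not given here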; settings: S. pombe 972 growth, higher = more signal, called active from +8 up or from −8 down
[4] = S. cerevisiae growth modulation with rapamycin, primary screen, strain BY4716, OD600, 96 h (AID 1091); settings: higher = more signal, called active from +8 up or from −8 down; further: test concentration not given here
[5] = target: Torsin-1A-interacting protein 2 (Homo sapiens) (UniProt Q8NFQ8); assay: LULL1 binders on small-molecule microarray, primary screen, cell lysate, human LULL1 lysate, 635/667 nm fluorescence (AID 1092); settings: hLULL1 lysate binding, 635 nm fluorescence, higher = more signal;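 further: probe is lysate of COS7 cells overexpressing human LULL1; score merges per-feature 667 nm fluorescence with signal-to-noise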
[6] = E. coli growth modulation, two-sided OD650, primary screen, E. coli filamentation project, strain DRC41, 24 h (AID 1093); settings: OD650, 24 h, higher = more signal, called active from +8 up or from −8 down;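 further: MC1000 strain lacking acrAB efflux and sulA so SOS filamentation is blocked; test concentration not given here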
[7] = small-molecule microarray binders of probe aLefty2, primary screen, biochemical, biotinylated probe, 635/667 nm fluorescence (AID 1094); settings: higher = more signal;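 further: score merges spot fluorescence near 667 nm with spot signal-to-noise ratio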
[8] = test system: Noggin (protein binding on small-molecule microarray); assay: Noggin binders on small-molecule microarray, primary screen, biochemical, 635/667 nm fluorescence (AID 1095); settings: 635 nm fluorescence, higher = more signal;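 further: score merges 667 nm feature fluorescence with signal to noise over triplicate slides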
[9] = target: Neurogenic locus notch homolog protein 3 (Homo sapiens) (UniProt Q9UM47); assay: NOTCH3 binders on small-molecule microarray, primary screen, biochemical, 635/667 nm fluorescence (AID 1096); settings: NOTCH3 binding, 635 nm fluorescence, higher = more signal
[10] = small-molecule microarray binders of probe aEGFR, primary screen, biochemical, biotinylated probe, 635/667 nm fluorescence (AID 1097); settings: higher = more signal;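 further: probe is a biotinylated anti-EGFR antibody binding compounds printed on slides; score combines fluorescence near 667 nm and signal to noise of each spot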
[11] = test system: Plasmodium falciparum Sir2 (PF13_0152, Sir2A); assay: pfSir2 binders on small-molecule microarrays, primary screen, biochemical, small-molecule microarray, 635 nm fluorescence (AID 1098); settings: small-molecule microarray binding, fluorescence 635 nm; higher = more signal;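 further: score merges spot fluorescence intensity with its signal-to-noise ratio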
[12] = small-molecule microarray binders of probe aDKK1, primary screen, biochemical, biotinylated probe, 635/667 nm fluorescence (AID 1099); settings: higher = more signal;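 further: score merges 667nm spot fluorescence with signal to noise across triplicate slides; reference of the scale not given here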
[13] = small-molecule microarray binders of probe aCHRDL2, primary screen, biochemical, biotinylated probe, 635/667 nm fluorescence (AID 1100); settings: higher = more signal
[14] = splicing luciferase reporter signal modulators, primary screen, spliceosome inhibition project, cell-based, HEK293, splice +/- reporter (AID 1101); settings: luminescence, 24 h, higher = more signal, called active from +8 up or from −8 down;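 further: HEK293 cells carrying a splicing-competent luciferase reporter gene; test concentration not given here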
[15] = target: Fibroblast growth factor 10 (Homo sapiens) (UniProt O15520); assay: FGF10 binders on small-molecule microarrays, primary screen, biochemical, small-molecule microarray, 635 nm fluorescence (AID 1102); settings: FGF10 binding, fluorescence 635 nm, higher = more signal
[16] = test system: glycogen synthase kinase-3 (GSK3A per assay name; protocol says GSK3B); assay: GSK3 binders on small-molecule microarrays, primary screen, biochemical, small-molecule microarray, 635 nm fluorescence, GSK3A (AID 1103); settings: small-molecule microarray binding, fluorescence 635 nm; higher = more signal; further: the record names both GSK3A and GSK3B
[17] = target: Epidermal growth factor receptor (Homo sapiens) (UniProt P00533); assay: EGFR binders on small-molecule microarrays, primary screen, biochemical, small-molecule microarray, 635 nm fluorescence (AID 1104); settings: EGFR binding, higher = more signal;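 further: score merges 667 nm emission intensity with spot signal to noise over triplicate slides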
[18] = target: Follistatin-related protein 3 (Homo sapiens) (UniProt O95633); assay: FSTL3 binders on small-molecule microarrays, primary screen, biochemical, small-molecule microarray, 635 nm fluorescence (AID 1105); settings: FSTL3 binding, higher = more signal;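 further: score merges emission near 667 nm and signal to noise per printed spot across three slides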
[19] = target: Dickkopf-related protein 1 (Homo sapiens) (UniProt O94907); assay: DKK1 binders on small-molecule microarrays, primary screen, biochemical, small-molecule microarray, 635 nm fluorescence scan (AID 1106); settings: DKK1 binding, higher = more signal;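 further: score merges emission near 667 nm with signal to noise over three replicate slides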
[20] = test system: Inhibin beta A chain (activin A); assay: INHBA (activin A) binders on microarrays, primary screen, biochemical, small-molecule microarray, 635 nm fluorescence scan (AID 1107); settings: small-molecule microarray binding, higher = more signal;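 further: mouse activin A protein probed at 4.33 µg/mL on printed slides; score merges bound-protein fluorescence near 667 nm with spot signal-to-noise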

Chain of Epidermal growth factor receptor (Homo sapiens) (P00533 whole entry, looked up): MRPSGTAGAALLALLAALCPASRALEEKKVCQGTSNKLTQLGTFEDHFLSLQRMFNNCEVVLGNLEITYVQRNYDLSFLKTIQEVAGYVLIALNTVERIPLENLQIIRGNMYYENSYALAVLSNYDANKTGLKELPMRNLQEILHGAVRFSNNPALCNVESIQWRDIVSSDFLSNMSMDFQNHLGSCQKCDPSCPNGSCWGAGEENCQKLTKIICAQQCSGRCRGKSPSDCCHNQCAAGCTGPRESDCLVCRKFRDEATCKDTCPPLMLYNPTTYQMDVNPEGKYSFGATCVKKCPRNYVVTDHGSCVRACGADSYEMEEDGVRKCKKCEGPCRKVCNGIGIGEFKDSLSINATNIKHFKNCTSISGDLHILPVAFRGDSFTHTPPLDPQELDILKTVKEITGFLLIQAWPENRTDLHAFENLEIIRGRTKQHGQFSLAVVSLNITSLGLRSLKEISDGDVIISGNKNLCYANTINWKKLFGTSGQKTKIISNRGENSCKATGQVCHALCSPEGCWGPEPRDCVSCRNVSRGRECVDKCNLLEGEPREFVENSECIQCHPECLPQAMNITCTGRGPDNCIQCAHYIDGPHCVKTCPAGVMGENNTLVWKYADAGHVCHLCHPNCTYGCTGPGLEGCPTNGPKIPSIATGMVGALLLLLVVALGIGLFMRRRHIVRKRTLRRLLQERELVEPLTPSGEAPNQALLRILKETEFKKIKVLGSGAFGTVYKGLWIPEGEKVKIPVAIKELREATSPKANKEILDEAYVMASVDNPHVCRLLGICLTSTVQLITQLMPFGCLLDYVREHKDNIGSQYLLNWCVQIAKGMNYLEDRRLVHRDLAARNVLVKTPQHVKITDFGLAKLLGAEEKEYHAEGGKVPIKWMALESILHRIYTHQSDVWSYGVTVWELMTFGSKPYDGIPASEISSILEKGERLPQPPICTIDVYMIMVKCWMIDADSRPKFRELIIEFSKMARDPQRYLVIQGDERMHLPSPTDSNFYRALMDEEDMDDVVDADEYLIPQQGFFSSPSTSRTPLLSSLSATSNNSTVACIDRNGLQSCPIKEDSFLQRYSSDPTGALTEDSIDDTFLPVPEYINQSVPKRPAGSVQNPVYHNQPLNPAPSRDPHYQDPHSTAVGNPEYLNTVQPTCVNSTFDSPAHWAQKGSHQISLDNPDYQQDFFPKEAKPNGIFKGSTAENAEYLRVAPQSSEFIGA
Chain of Fibroblast growth factor 10 (Homo sapiens) (O15520 whole entry, looked up): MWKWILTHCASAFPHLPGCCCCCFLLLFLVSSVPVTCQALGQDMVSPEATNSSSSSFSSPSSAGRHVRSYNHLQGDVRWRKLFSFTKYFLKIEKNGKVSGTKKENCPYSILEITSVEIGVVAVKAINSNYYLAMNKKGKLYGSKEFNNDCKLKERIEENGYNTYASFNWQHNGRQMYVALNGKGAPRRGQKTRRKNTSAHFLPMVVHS
Chain of Neurogenic locus notch homolog protein 3 (Homo sapiens) (Q9UM47 whole entry, looked up): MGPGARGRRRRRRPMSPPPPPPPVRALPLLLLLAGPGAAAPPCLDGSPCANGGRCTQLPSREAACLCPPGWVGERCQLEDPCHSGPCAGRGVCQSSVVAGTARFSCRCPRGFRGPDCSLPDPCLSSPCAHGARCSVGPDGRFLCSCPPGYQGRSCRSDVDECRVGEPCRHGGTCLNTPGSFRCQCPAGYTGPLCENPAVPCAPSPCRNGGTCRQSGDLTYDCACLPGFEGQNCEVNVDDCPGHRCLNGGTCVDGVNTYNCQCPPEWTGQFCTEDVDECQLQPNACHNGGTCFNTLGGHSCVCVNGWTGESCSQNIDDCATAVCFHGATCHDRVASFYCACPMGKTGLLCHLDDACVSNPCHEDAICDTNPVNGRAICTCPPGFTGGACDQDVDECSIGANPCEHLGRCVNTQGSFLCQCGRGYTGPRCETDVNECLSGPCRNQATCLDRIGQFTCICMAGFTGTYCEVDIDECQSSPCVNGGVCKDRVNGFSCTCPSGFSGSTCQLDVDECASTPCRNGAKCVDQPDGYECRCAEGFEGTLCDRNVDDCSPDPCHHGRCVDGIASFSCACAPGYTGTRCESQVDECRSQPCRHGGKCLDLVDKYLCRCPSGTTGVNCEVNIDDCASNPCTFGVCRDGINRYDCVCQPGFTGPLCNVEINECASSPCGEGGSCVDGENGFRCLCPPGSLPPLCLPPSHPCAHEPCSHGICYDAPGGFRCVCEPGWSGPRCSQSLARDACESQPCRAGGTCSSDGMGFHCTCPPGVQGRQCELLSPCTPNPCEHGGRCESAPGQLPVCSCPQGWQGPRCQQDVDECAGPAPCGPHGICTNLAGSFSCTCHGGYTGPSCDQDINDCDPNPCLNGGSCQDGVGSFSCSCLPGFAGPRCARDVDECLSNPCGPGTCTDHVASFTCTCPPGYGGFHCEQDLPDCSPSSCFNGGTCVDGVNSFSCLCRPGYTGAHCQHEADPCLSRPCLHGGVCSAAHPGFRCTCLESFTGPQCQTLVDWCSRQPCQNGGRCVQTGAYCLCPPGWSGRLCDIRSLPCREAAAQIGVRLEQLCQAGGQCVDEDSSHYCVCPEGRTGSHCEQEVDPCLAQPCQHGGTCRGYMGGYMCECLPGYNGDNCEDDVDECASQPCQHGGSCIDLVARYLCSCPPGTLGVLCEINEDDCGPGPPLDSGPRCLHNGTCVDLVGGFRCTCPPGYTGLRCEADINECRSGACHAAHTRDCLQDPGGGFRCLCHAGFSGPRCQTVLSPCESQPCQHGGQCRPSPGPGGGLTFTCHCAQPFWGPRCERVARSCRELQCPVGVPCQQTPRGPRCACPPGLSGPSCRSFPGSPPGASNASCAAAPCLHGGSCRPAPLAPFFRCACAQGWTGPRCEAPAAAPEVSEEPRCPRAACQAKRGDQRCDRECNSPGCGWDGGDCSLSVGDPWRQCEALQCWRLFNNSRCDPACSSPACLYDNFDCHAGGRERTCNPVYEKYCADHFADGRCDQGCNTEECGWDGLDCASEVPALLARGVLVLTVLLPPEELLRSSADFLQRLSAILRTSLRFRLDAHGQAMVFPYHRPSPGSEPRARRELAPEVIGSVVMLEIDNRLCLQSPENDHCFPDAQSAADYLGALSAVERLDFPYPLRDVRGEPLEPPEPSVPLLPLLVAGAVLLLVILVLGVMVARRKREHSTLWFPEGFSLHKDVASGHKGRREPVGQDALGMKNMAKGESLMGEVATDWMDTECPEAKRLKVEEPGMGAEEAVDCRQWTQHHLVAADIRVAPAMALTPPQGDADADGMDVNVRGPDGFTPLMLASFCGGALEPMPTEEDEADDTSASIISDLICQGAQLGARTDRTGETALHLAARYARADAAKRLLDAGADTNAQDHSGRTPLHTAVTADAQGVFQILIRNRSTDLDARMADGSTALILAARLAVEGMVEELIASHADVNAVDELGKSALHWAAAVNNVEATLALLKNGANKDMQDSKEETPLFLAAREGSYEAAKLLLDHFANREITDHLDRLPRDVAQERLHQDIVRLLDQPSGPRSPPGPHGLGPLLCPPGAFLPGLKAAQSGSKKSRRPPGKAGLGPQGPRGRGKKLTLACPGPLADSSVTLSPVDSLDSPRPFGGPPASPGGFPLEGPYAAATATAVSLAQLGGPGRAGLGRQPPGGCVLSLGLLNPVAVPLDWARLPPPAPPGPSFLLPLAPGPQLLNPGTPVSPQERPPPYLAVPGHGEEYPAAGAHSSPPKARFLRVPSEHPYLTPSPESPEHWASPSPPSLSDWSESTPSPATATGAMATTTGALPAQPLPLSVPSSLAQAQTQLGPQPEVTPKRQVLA
Chain of Follistatin-related protein 3 (Homo sapiens) (O95633 whole entry, looked up): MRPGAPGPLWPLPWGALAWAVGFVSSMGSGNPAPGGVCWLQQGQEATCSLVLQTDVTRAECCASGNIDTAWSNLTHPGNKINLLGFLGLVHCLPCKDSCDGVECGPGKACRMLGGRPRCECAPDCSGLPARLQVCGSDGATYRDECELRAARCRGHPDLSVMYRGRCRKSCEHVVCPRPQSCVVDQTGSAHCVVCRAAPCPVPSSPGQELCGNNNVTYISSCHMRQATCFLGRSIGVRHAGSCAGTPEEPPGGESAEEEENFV
Chain of Dickkopf-related protein 1 (Homo sapiens) (O94907 whole entry, looked up): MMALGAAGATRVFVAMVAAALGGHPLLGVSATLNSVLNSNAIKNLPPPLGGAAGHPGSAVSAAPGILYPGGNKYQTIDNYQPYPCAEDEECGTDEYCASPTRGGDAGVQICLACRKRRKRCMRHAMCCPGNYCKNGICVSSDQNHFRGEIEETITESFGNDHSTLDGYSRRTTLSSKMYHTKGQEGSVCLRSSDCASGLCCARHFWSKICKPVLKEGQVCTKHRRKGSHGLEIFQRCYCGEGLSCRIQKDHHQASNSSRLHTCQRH
Chain of Torsin-1A-interacting protein 2 (Homo sapiens) (Q8NFQ8 whole entry, looked up): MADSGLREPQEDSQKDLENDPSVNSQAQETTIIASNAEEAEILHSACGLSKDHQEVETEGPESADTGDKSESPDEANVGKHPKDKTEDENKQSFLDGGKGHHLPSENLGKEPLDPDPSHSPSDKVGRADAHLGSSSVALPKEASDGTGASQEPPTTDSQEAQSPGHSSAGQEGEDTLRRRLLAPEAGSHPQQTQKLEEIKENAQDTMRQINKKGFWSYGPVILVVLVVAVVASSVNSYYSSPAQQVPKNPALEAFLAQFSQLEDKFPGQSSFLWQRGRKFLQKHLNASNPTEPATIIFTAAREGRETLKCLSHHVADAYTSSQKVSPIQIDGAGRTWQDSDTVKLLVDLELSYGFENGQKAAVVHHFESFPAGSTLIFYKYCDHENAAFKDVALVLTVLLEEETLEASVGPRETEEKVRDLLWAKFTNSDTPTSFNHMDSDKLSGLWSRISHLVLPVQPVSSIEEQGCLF

## Cc1ccc(S[C@]2(C(=O)O)CC(=O)N(C3CCCCC3)[C@@H]2c2ccc(CO)cc2I)cc1
[1]
  composite z-score: 1.5
[2]
  z-score: -0.693 (inactive)
[3]
  z-score: -0.472 (inactive)
[4]
  z-score: 0.253 (inactive)
[5]
  composite z-score: 3.35
[6]
  z-score: 0.843 (inactive)
[7]
  composite z-score: 0.274
[8]
  composite z-score: -0.0104
[9]
  composite z-score: 0.754
[10]
  composite z-score: -0.0369
[11]
  composite z-score: 1.48
[12]
  composite z-score: 0.431
[13]
  composite z-score: 0.903
[14]
  z-score: -0.443 (inactive)
[15]
  composite z-score: 1.27
[16]
  composite z-score: 0.797
[17]
  composite z-score: -0.131
[18]
  composite z-score: 1.04
[19]
  composite z-score: -0.231
[20]
  composite z-score: 1.06

## Cc1ccc(C(C)CC(O)C2C=CC3C(=O)N(c4ccccc4)C(=O)C3N2Nc2ccccc2)o1 (stereo not given)
[1]
  composite z-score: 1.53
[2]
  z-score: 0.568 (inactive)
[3]
  z-score: -0.132 (inactive)
[4]
  z-score: 0.144 (inactive)
[5]
  composite z-score: 3.09
[6]
  z-score: -0.866 (inactive)
[7]
  composite z-score: 0.326
[8]
  composite z-score: -0.0381
[9]
  composite z-score: 1.04
[10]
  composite z-score: 0.216
[11]
  composite z-score: 0.844
[12]
  composite z-score: 1.01
[13]
  composite z-score: 0.693
[14]
  z-score: -0.392 (inactive)
[15]
  composite z-score: 0.981
[16]
  composite z-score: 1.28
[17]
  composite z-score: 0.554
[18]
  composite z-score: 1.2
[19]
  composite z-score: -0.174
[20]
  composite z-score: 0.843

## CCOC(=O)C[C@H]1[C@H](OC(=O)c2ccccc2-c2ccccc2)[C@@H](NC(=O)c2ccc3ccccc3c2)c2cc(OCCCO)ccc2N1C(=O)c1ccccc1
[1]
  composite z-score: 0.633
[2]
  z-score: 0.393 (inactive)
[3]
  z-score: 0.379 (inactive)
[4]
  z-score: 1.98 (inactive)
[5]
  composite z-score: 0.683
[6]
  z-score: 0.356 (inactive)
[7]
  composite z-score: -0.0916
[8]
  composite z-score: 0.554
[9]
  composite z-score: 0.564
[10]
  composite z-score: 0.342
[11]
  composite z-score: 0.162
[12]
  composite z-score: -0.154
[13]
  composite z-score: -0.559
[14]
  z-score: -0.314 (inactive)
[15]
  composite z-score: 0.792
[16]
  composite z-score: 0.601
[17]
  composite z-score: 0.505
[18]
  composite z-score: 0.741
[19]
  composite z-score: 0.427
[20]
  composite z-score: -0.124

## CCCNC(=O)[C@@]1(Sc2ccc(C)cc2)CC(=O)N(C2Cc3ccccc3C2)[C@@H]1c1ccc(CO)cc1I
[1]
  composite z-score: 0.918
[2]
  z-score: -0.452 (inactive)
[3]
  z-score: -1.32 (inactive)
[4]
  z-score: 1.21 (inactive)
[5]
  composite z-score: 1.28
[6]
  z-score: 0.761 (inactive)
[7]
  composite z-score: -0.0321
[8]
  composite z-score: -0.287
[9]
  composite z-score: -0.0184
[10]
  composite z-score: -0.126
[11]
  composite z-score: 0.401
[12]
  composite z-score: 0.551
[13]
  composite z-score: 0.7
[14]
  z-score: -0.272 (inactive)
[15]
  composite z-score: -0.189
[16]
  composite z-score: -0.0794
[17]
  composite z-score: -0.172
[18]
  composite z-score: -0.268
[19]
  composite z-score: -0.236
[20]
  composite z-score: 1.04

## CC(C)c1ccc(NN2C(C(O)c3ccc(C#N)cc3)C=CC3C(=O)N(c4ccccc4)C(=O)C32)cc1 (stereo not given)
[1]
  composite z-score: 1.54
[2]
  z-score: 0.902 (inactive)
[3]
  z-score: 0.608 (inactive)
[4]
  z-score: 0.44 (inactive)
[5]
  composite z-score: 3.36
[6]
  z-score: -1.27 (inactive)
[7]
  composite z-score: 0.286
[8]
  composite z-score: -0.144
[9]
  composite z-score: 1.07
[10]
  composite z-score: 0.16
[11]
  composite z-score: 1.28
[12]
  composite z-score: 0.935
[13]
  composite z-score: 0.836
[14]
  z-score: 0.44 (inactive)
[15]
  composite z-score: 0.98
[16]
  composite z-score: 0.888
[17]
  composite z-score: 0.397
[18]
  composite z-score: 1.24
[19]
  composite z-score: -0.103
[20]
  composite z-score: 1

## CCOC(=O)C[C@H]1[C@H](OC(=O)c2ccc(C(=O)c3ccccc3)cc2)[C@@H](NC(=O)c2ccc(-c3ccccc3)cc2)c2cc(OCCCO)ccc2N1C(=O)Cc1ccc(OC)cc1
[1]
  composite z-score: 0.845
[2]
  z-score: 0.233 (inactive)
[3]
  z-score: 0.838 (inactive)
[4]
  z-score: 0.876 (inactive)
[5]
  composite z-score: 0.861
[6]
  z-score: 0.24 (inactive)
[7]
  composite z-score: 0.259
[8]
  composite z-score: 0.601
[9]
  composite z-score: 0.378
[10]
  composite z-score: -0.0302
[11]
  composite z-score: 0.0732
[12]
  composite z-score: 0.223
[13]
  composite z-score: 0.777
[14]
  z-score: -0.213 (inactive)
[15]
  composite z-score: 0.0382
[16]
  composite z-score: 0.0652
[17]
  composite z-score: -0.274
[18]
  composite z-score: 0.0472
[19]
  composite z-score: -0.537
[20]
  composite z-score: 0.783

## COC(=O)[C@]1(CCS(=O)(=O)c2ccccc2)N=C(c2ccc(OCCCO)cc2)O[C@@H]1c1ccccc1N=[N+]=[N-]
[1]
  composite z-score: 1.54
[2]
  z-score: 0.764 (inactive)
[3]
  z-score: -2.44 (inactive)
[4]
  z-score: 35.7 (active)
[5]
  composite z-score: 3.23
[6]
  z-score: -1.29 (inactive)
[7]
  composite z-score: 0.346
[8]
  composite z-score: 1.22
[9]
  composite z-score: 1.04
[10]
  composite z-score: 0.6
[11]
  composite z-score: 1.62
[12]
  composite z-score: 0.99
[13]
  composite z-score: 1.12
[14]
  z-score: -0.571 (inactive)
[15]
  composite z-score: 1.3
[16]
  composite z-score: 1.3
[17]
  composite z-score: 0.416
[18]
  composite z-score: 1.2
[19]
  composite z-score: 0.666
[20]
  composite z-score: 0.199

## CCOC(=O)C[C@H]1[C@H](OC(=O)c2ccc(C(=O)c3ccccc3)cc2)[C@@H](NC(=O)c2ccc3ccccc3n2)c2cc(OCCCO)ccc2N1C(=O)Cc1ccc(OC)cc1
[1]
  composite z-score: 0.517
[2]
  z-score: 1 (inactive)
[3]
  z-score: 1.04 (inactive)
[4]
  z-score: 0.949 (inactive)
[5]
  composite z-score: 1.36
[6]
  z-score: -0.57 (inactive)
[7]
  composite z-score: -0.157
[8]
  composite z-score: 0.842
[9]
  composite z-score: 0.312
[10]
  composite z-score: -0.206
[11]
  composite z-score: -0.318
[12]
  composite z-score: 0.57
[13]
  composite z-score: -0.385
[14]
  z-score: 0.187 (inactive)
[15]
  composite z-score: 0.0466
[16]
  composite z-score: 0.354
[17]
  composite z-score: 0.196
[18]
  composite z-score: 0.346
[19]
  composite z-score: 0.239
[20]
  composite z-score: 0.188

## Cc1ccccc1C(O)C1C=CC2C(=O)NC(=O)C2N1Nc1ccccn1 (stereo not given)
[1]
  composite z-score: 0.049
[2]
  z-score: 0.833 (inactive)
[3]
  z-score: 0.459 (inactive)
[4]
  z-score: 0.0715 (inactive)
[5]
  composite z-score: 1.6
[6]
  z-score: -0.957 (inactive)
[7]
  composite z-score: 0.0361
[8]
  composite z-score: 0.232
[9]
  composite z-score: -0.308
[10]
  composite z-score: 0.092
[11]
  composite z-score: 0.105
[12]
  composite z-score: 0.145
[13]
  composite z-score: 0.397
[14]
  z-score: 1.55 (inactive)
[15]
  composite z-score: -0.209
[16]
  composite z-score: 0.0301
[17]
  composite z-score: 0.262
[18]
  composite z-score: 0.056
[19]
  composite z-score: 0.144
[20]
  composite z-score: 0.605

## CCCC=C(CCC)[C@@H](NS(=O)(=O)c1ccc(C(F)(F)F)cc1)c1ccccc1
[1]
  composite z-score: 0.907
[2]
  z-score: 1.22 (inactive)
[3]
  z-score: 1.46 (inactive)
[4]
  z-score: 3.03 (inactive)
[5]
  composite z-score: 1.41
[6]
  z-score: -1.74 (inactive)
[7]
  composite z-score: 0.0749
[8]
  composite z-score: -0.0917
[9]
  composite z-score: 0.275
[10]
  composite z-score: -0.0415
[11]
  composite z-score: 0.156
[12]
  composite z-score: -0.001
[13]
  composite z-score: 0.614
[14]
  z-score: -0.172 (inactive)
[15]
  composite z-score: 0.0772
[16]
  composite z-score: 0.571
[17]
  composite z-score: -0.585
[18]
  composite z-score: -0.143
[19]
  composite z-score: -0.61
[20]
  composite z-score: 0.388
